# Assay outcomes (PubChem)
# Hits are enriched below; roughly 2.4% of the tested compounds scored in any of these assays.
# D2 antag: HTS Assay for Allosteric Antagonists of the Human D2 Dopamine Receptor: Primary Screen for Antagonists; HEK293 TREx D2 cells, calcium flux, dopamine EC80; D(2) dopamine receptor (Homo sapiens), P14416; 340,000 compounds, 2% hits; inhibition, % at 10 µM; in the data active = inhibition above about 30%; inactive = below that, where a call was filed; note: 0% is about no effect
# Target sequence (P14416 whole entry, looked up): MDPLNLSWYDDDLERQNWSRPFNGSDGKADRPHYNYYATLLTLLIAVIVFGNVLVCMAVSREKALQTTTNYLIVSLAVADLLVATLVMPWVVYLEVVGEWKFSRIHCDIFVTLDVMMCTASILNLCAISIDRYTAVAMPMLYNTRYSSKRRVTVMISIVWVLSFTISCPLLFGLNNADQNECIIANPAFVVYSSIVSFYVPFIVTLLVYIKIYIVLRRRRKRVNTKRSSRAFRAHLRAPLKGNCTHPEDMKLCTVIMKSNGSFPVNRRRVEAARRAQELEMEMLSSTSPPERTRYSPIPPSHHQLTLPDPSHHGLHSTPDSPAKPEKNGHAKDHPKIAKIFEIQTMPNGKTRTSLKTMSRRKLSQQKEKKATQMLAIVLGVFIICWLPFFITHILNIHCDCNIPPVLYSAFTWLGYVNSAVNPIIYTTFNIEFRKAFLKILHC
#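 Measurement of antagonist activity uses fluorescent calcium dye in inducible HEK293 T-REx D2 cells: 10 s baseline, compound addition with 180 s read, EC80 dopamine addition with a further 180 s read.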
# D2 PAM-1: Beta-Arrestin HTS for Positive Allosteric Modulators of the Human D2 Dopamine Receptor: Potentiators; 360,000 compounds, 0.23% hits; DiscoveRx D2 beta-arrestin cells, luminescence, 90 min; 100% = 57 uM dopamine signal; potentiation, % (test concentration not listed); D(2) dopamine receptor (Homo sapiens), P14416; AID 624464, 2012; in the data active = potentiation above about 50%; inconclusive = mostly about 30% to 49%
#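 D2 cells co-treated with compound plus 50 nM dopamine (EC20) for 90 min at 37 deg C to detect potentiation. Beta-arrestin recruitment was read as enzyme-fragment luminescence after 1 h at ambient temperature. Full response was set by 57 uM dopamine.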
# D2 ag-1: Beta-Arrestin HTS for Positive Allosteric Modulators of the Human D2 Dopamine Receptor: Agonists; D(2) dopamine receptor (Homo sapiens), P14416; DiscoveRx PathHunter D2 beta-arrestin, luminescence, 90 min; 100% = 57 uM dopamine signal; activation, % (test concentration not listed); 360,000 compounds, 0.084% hits; AID 624465, 2012; in the data active = activation above about 40%; inconclusive = between about 15% and that limit
#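 Agonist mode: compounds alone added to overnight-plated D2 PathHunter cells for 90 min at 37 C, with 57 uM final dopamine (EC100) defining full response. Beta-arrestin recruitment detected by chemiluminescent reagent, read after 1 h at ambient temperature.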
# D2 PAM-2: HTS Assay for Positive Allosteric Modulators of the Human D2 Dopamine Receptor: Primary Screen for Potentiators; D(2) dopamine receptor (Homo sapiens), P14416; HEK293 T-REx D2, calcium flux, EC20 dopamine potentiation; potentiation, % at 10 µM; 340,000 compounds, 0.34% hits;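 active = potentiation over 3 SD above the plate norm, cut at about 30% in these data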; note: 0% is about no effect
#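 Calcium flux readout, no-wash dye, 1 read/s. Inducible HEK293 Trex D2 line, overnight 30 C. Compound alone 180 s (agonist flags), then EC20 dopamine, another 180 s to score potentiation.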
# D2 ag-2: HTS Assay for Allosteric Agonists of the Human D2 Dopamine Receptor: Primary Screen for Agonists | D(2) dopamine receptor (Homo sapiens), P14416 | HEK293 T-REx D2 cells, calcium flux agonist mode | activation, % at 2 µM | 340,000 compounds, 0.53% hits;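 active = activation over 3 SD above normal in the single-dose calcium agonist read, cut at about 30% in these data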; note: 0% is about no effect
#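 Tetracycline-induced HEK293 T-REx cells with force-coupled D2 receptor, plated overnight at 30 C, loaded with no-wash calcium dye. After a 10 s baseline, compound was pin-added and calcium flux read kinetically for 180 s; calcium rises flagged agonists.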
# Starred values were filed as active, the others as inactive; ? = inconclusive; . = not tested or not shown.
SMILES,D2 antag,D2 PAM-1,D2 ag-1,D2 PAM-2,D2 ag-2
COc1ccccc1N1CCN(Cc2c(F)cccc2Cl)CC1,-20,-42,-1,-29,4
CCOC(=O)C(NC(=O)CCl)(Nc1ccc(C(O)(C(=O)OCC)C(F)(F)F)cc1)C(F)(F)F (stereo unspecified),-1,-8,-3,3,0
CC(C)(C)n1nnnc1C(c1ccccc1)N1CCC2(CC1)C(=O)NCN2c1ccccc1 (stereo unspecified),.,-11,-2,.,.
COC(=O)C1=C(c2c(C)noc2C)C[C@@H]2CC[C@H]1N2C(=O)NCCO,0,-5,-1,-2,-1
Cc1cccc(C)c1-n1nnnc1C(c1cccc2ccccc12)N1CCC2(CC1)C(=O)NCN2c1ccccc1 (stereo unspecified),.,-10,-4,.,.
O=c1c2ccccc2nc(/C=C/c2ccccc2O)n1-c1ccc(Br)cc1,.,.,.,2,0
Cc1oc(-c2ccc(Cl)cc2)nc1CN1C(=O)CN=C(c2ccccc2)c2cc(Cl)ccc21,.,.,.,-5,3
COc1ccccc1N1CCN(Cc2cccc(Br)c2)CC1,76*,-2,-4,-25,-1
Cc1ccc2scc(N3CCN(C)CC3)c(=O)c2c1,.,.,.,7,1
C=CCn1c(O)c(C(CC)=NC2CC2)c(=O)[nH]c1=O,39*,11,0,-12,0
COc1c(C)cc(C(=O)C2CCCN(Cc3cccc(C)n3)C2)cc1C (stereo unspecified),5,-16,-5,-6,38*
COc1ccc(CNC(=O)CCC(=O)N2C[C@H]3C[C@H](C2)c2cccc(=O)n2C3)cc1OC,36*,-26,-3,-2,0
COC(=O)C(O)(c1ccc(NC(=S)NC(=O)c2ccc(Cl)cc2Cl)cc1)C(F)(F)F (stereo unspecified),0,-32,-6,32*,11
CCOC(=O)CC(SP1(=S)OCC2(CC=CCC2)CO1)C(=O)OCC (stereo unspecified),.,-13,2,.,.
CCOc1ccc2nc(NC(=O)c3cccn(Cc4ccc(Cl)cc4)c3=O)sc2c1,.,.,.,14,.
CC1CN(c2cc([N+](=O)[O-])ccc2Cl)CC(C)N1 (stereo unspecified),69*,-4,-3,-19,0
COc1cccc(C(c2nnnn2-c2ccc3c(c2)OCCO3)N2CCC(n3c(=O)[nH]c4ccccc43)CC2)c1OC (stereo unspecified),.,?,4,.,.
O=c1[nH]c2ccccc2n1C1CCN(CCCC(c2ccc(F)cc2)c2ccc(F)cc2)CC1,87*,-29,1,-29,2
COc1ccc2c(CCN)c[nH]c2c1,8,-15,0,-5,1
COc1ccc(Br)cc1CN1CCN(CCO)CC1,55*,-25,0,-23,0
C=CCn1c(O)c(C(C)=NCCN2CCOCC2)c(=O)[nH]c1=O,39*,-3,1,-5,1
COCCOC(=O)c1c(N)n(Cc2ccccc2)c2nc3ccccc3nc12,36*,13,-2,0,-2
CN1C(=O)CN=C(c2ccc(Cl)cc2)c2cc(Cl)ccc21,34*,0,-2,7,-1
CCCCC1(CN2CCCC2=O)C(=O)NC(=O)NC1=O,45*,-4,-1,1,0
O=C1CC(c2ccccc2Br)c2c(c3ccccc3oc2=O)O1 (stereo unspecified),.,.,.,3,0
SMILES,D2 antag,D2 PAM-1,D2 ag-1,D2 PAM-2,D2 ag-2
CCCN1CCc2cccc3c2[C@H]1Cc1ccc(O)c(O)c1-3,.,136*,121*,.,.
Cc1cccc(CNCCc2c[nH]c3ccccc23)c1,47*,-8,0,-19,1
COc1ccc(CN2CCN(Cc3ccccc3F)CC2)cc1,31*,-21,-4,-17,0
CN1C(=O)N(C)C(=O)C2(Cc3ccccc3N3CCCC32)C1=O (stereo unspecified),-11,-3,0,-5,1
O=C1NC(=O)N(c2ccccc2F)C(=O)/C1=C/c1ccc(Sc2nc3ccccc3[nH]2)o1,44*,-6,-5,10,19
O=C(Nc1ccc2c(c1)OCO2)c1cccn(Cc2ccccc2)c1=O,.,.,.,17,.
COc1ccc2c(c1)C1OCCNC1CC2 (stereo unspecified),.,-11,1,.,.
CN1CCN(c2ncnc(Cl)c2N)CC1,-17,-12,-4,-20,1
COc1ccc(C(c2c(O)c3ccccc3oc2=O)c2c(C)n(C)n(-c3ccccc3)c2=O)cc1 (stereo unspecified),93*,-3,-4,-4,1
Cc1ccsc1C(=O)C1CCCN(Cc2cnc(N3CCCC3)s2)C1 (stereo unspecified),39*,-5,-1,-8,1
O=S1(=O)N(Cc2ccccc2Cl)CCCN1Cc1ccccc1Cl,.,.,.,6,0
Cc1ccc(S(=O)(=O)N(c2cc(Cl)c(O)c(Cl)c2)P(=O)(OC(C)C)OC(C)C)cc1,5,-8,3,31*,0
Cc1ccc(-n2c(/C=C/c3cccs3)nc3ccccc3c2=O)cc1C,.,.,.,7,.
Oc1cc2c(cc1CN1CCN(c3ccccc3)CC1)CCC2,73*,-40,-1,-23,0
Cc1nnc(NC(=O)c2cccn(Cc3cccc([N+](=O)[O-])c3)c2=O)s1,.,.,.,13,-1
Brc1cc2c(cc1CN1CCN(c3ccccc3)CC1)OCCO2,-1,1,-4,-23,13
Cc1ccc(-n2c(/C=C\c3ccc(F)c(F)c3)nc3ccccc3c2=O)c(C)c1,.,.,.,15,.
CCN1C(=O)CC(c2cccnc2)=Nc2ccccc21,31*,-10,1,3,1
CCC(C(=O)Nc1ccccc1F)N1C(=O)CN=C(c2ccccc2)c2ccccc21 (stereo unspecified),.,.,.,10,1
COc1cccc(CN2CC=C(c3ccc(F)cc3)CC2)c1,72*,-12,1,-23,3
CCCC1=C(C(=O)OCC)C2(C(=O)Nc3ccc(C)cc32)C(C#N)=C(N)O1 (stereo unspecified),7,?,5,19,0
Cc1ccc(NC(=O)N(Cc2ccc3c(c2)OCO3)C2CCN(Cc3ccccc3)CC2)cc1Cl,.,.,.,.,4
C[C@H]1OC[C@@H](C[N+](C)(C)C)O1,13,1,-6,-6,40*
CN1CCc2cc(O)cc3c2[C@H]1Cc1ccc(O)c(O)c1-3,.,101*,106*,.,.
Cc1nn(CC(C)C)c(Cl)c1C(=O)NC1CCCC1,.,-8,-2,.,.
Cc1ccccc1OCC(=O)N1CCN(CCc2ccccn2)CC1,.,.,.,-11,1
Clc1ccccc1CN1CCN(c2ccccc2Cl)CC1,-25,-19,3,-25,15
CC(=O)NC1CC2CCC(C1)N2 (stereo unspecified),12,-13,0,36*,0
